# According to publication PMC7862700, “An all-to-all approach to the identification of sequence-specific readers for epigenetic DNA modifications on cytosine”:
# How the values were obtained:
# Assay in all cases: DAPPL (digital affinity profiling via proximity ligation, sequencing); 10 mM Tris-HCl pH 7.5, 50 mM NaCl, 1 mM DTT, 4% glycerol, room temperature, 30 min; GST-TFs on glutathione beads, 16-mer random dsDNA library, 0.1% formaldehyde crosslink after washing; high values mean tight binding
# [1] = target: T1, FEV (Homo sapiens, UniProt Q99581 1-238); conditions: protein: recombinant; tags: N-terminal GST; dsDNA, one strand shown
# T1 sequence: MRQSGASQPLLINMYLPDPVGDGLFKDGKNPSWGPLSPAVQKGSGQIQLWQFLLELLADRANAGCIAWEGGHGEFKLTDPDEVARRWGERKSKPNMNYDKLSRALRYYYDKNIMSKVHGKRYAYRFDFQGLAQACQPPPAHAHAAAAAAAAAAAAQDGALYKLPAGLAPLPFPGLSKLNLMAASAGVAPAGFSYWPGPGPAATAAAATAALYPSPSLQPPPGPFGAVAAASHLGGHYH
# Summary of the method: (§1)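 Human transcription factors carrying a GST fusion were produced in yeast, bound to glutathione beads, tagged with DNA barcodes and pooled together with a tag-only sample. Each pool was held with 200 nmole of a random double-stranded 16-mer DNA library in Tris/NaCl/DTT/glycerol buffer for 30 min at room temperature, then washed, crosslinked in 0.1% formaldehyde, proximity-ligated with BsaI/T4 ligase (1 h, 37 °C), PCR-amplified and sequenced on an Illumina NextSeq500. Binding signal is the read frequency of each hexamer for a given factor divided by its frequency in the tag-only sample.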
# [2] = target: ETV5 (Homo sapiens, UniProt P41161 1-510); conditions: protein: recombinant; tags: N-terminal GST; dsDNA, one strand shown
# Summary of the method: as §1
# [3] = target: HSF1 (Homo sapiens, UniProt Q00613 1-529); conditions: protein: recombinant; tags: N-terminal GST; chain copies: 3; dsDNA, one strand shown
# Summary of the method: as §1
# [4] = target: T2, SPIC (Homo sapiens, UniProt Q8N5J4 1-248); conditions: protein: recombinant; tags: N-terminal GST; dsDNA, one strand shown
# T2 sequence: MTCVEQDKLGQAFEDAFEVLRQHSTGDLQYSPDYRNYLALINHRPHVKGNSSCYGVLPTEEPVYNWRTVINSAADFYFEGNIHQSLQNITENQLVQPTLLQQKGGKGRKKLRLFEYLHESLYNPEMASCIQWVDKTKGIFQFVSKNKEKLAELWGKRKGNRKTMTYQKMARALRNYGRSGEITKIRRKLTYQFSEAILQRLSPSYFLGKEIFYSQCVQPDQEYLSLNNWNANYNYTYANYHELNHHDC
# Summary of the method: as §1
# [5] = target: ELF4 (Homo sapiens, UniProt Q99607 1-663); conditions: protein: recombinant; tags: N-terminal GST; dsDNA, one strand shown
# Summary of the method: as §1
# [6] = target: T3, ELK4 (Homo sapiens, UniProt P28324-2 1-405); conditions: protein: recombinant; tags: N-terminal GST; dsDNA, one strand shown
# T3 sequence: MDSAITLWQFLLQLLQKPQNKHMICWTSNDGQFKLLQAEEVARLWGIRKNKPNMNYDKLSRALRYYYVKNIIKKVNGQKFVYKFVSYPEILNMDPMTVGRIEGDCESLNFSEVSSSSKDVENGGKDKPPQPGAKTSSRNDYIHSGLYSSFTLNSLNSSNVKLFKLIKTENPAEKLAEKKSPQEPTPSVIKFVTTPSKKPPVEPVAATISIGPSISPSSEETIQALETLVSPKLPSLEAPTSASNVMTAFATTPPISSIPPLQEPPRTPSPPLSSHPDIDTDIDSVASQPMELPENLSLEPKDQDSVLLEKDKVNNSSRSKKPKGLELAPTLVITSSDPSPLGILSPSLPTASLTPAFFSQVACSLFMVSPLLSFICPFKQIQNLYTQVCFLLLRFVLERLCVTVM
# Summary of the method: as §1
# [7] = target: T4, ETV2 (Homo sapiens, UniProt O00321 1-342); conditions: protein: recombinant; tags: N-terminal GST; dsDNA, one strand shown
# T4 sequence: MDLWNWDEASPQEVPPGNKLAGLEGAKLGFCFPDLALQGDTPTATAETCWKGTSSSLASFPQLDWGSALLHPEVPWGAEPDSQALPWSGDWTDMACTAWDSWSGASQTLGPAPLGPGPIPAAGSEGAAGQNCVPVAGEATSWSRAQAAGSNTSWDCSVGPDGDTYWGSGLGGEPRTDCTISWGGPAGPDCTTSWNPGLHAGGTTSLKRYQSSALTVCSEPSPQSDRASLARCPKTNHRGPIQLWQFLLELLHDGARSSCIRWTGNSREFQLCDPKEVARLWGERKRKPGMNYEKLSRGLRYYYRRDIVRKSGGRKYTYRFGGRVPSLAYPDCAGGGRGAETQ
# Summary of the method: as §1
# [8] = target: T5, ELF3 (Homo sapiens, UniProt P78545 1-371); conditions: protein: recombinant; tags: N-terminal GST; dsDNA, one strand shown
# T5 sequence: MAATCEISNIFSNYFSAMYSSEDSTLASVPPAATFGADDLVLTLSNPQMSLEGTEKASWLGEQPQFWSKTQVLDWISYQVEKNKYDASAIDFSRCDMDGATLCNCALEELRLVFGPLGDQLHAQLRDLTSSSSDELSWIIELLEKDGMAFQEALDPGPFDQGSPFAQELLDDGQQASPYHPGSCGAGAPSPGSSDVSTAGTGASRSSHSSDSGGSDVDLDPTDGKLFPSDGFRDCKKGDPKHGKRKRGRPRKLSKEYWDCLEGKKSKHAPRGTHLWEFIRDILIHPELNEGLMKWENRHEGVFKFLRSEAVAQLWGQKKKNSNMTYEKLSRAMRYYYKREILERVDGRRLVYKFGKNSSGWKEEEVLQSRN
# Summary of the method: as §1
# [9] = target: CRX (Homo sapiens, UniProt O43186 1-299); conditions: protein: recombinant; tags: N-terminal GST; dsDNA, one strand shown
# Summary of the method: as §1
# [10] = target: ETV1 (Homo sapiens, UniProt P50549 1-477); conditions: protein: recombinant; tags: N-terminal GST; dsDNA, one strand shown
# Summary of the method: as §1
# [11] = target: T6, ERF (Homo sapiens, UniProt P50548 1-548); conditions: protein: recombinant; tags: N-terminal GST; dsDNA, one strand shown
# T6 sequence: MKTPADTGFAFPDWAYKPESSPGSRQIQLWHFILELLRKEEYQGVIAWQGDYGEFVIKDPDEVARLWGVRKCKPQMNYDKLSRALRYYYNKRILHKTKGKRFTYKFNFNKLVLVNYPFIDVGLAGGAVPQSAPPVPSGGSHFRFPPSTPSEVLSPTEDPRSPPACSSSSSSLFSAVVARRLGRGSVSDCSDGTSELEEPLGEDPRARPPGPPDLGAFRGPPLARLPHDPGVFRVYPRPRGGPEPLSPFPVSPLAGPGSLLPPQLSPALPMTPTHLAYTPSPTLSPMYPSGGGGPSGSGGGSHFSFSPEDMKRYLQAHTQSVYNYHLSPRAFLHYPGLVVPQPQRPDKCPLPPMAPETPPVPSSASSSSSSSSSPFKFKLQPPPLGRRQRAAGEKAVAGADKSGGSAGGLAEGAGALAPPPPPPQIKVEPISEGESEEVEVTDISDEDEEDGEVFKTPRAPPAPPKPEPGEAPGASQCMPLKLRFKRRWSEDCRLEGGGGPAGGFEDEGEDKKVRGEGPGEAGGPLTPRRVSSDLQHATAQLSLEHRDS
# Summary of the method: as §1
# [12] = target: T7, ETV3L (Homo sapiens, UniProt Q6ZN32 1-361); conditions: protein: recombinant; tags: N-terminal GST; dsDNA, one strand shown
# T7 sequence: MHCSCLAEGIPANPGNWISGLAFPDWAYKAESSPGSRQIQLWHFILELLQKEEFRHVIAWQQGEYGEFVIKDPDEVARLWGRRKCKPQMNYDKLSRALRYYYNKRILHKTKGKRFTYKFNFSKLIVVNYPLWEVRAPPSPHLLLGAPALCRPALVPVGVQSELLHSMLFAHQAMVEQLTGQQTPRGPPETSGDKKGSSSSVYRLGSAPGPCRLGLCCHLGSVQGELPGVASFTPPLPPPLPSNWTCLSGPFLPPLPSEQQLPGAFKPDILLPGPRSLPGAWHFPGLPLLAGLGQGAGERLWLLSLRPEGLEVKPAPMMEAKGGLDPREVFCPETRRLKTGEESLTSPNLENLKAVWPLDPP
# Summary of the method: as §1
# [13] = target: T8, ETS2 (Homo sapiens, UniProt P15036 1-469); conditions: protein: recombinant; tags: N-terminal GST; dsDNA, one strand shown
# T8 sequence: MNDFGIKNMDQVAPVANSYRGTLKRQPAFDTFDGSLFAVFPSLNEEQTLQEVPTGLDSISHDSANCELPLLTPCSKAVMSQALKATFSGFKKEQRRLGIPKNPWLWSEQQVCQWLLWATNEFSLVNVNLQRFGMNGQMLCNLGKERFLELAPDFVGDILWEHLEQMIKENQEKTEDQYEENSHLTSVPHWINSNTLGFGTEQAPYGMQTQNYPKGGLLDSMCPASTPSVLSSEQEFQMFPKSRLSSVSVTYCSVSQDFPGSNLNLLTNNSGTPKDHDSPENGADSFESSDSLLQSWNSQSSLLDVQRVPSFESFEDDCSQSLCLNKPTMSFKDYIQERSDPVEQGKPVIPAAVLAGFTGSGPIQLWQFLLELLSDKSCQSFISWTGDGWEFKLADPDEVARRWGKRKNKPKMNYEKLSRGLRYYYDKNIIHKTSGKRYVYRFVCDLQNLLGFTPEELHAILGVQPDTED
# Summary of the method: as §1
# [14] = target: T9, SPDEF (Homo sapiens, UniProt O95238 1-335); conditions: protein: recombinant; tags: N-terminal GST; dsDNA, one strand shown
# T9 sequence: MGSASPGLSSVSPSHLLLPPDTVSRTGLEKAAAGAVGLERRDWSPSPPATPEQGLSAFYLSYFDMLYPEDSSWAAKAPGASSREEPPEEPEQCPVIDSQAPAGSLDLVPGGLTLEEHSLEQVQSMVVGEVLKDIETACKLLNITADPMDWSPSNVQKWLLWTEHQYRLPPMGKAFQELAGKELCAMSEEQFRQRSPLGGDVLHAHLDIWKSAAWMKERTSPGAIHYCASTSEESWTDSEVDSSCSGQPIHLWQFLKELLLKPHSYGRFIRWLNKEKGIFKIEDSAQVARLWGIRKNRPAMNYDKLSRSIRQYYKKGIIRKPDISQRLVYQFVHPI
# Summary of the method: as §1
# [15] = target: T10, ETV7 (Homo sapiens, UniProt Q9Y603 1-341); conditions: protein: recombinant; tags: N-terminal GST; dsDNA, one strand shown
# T10 sequence: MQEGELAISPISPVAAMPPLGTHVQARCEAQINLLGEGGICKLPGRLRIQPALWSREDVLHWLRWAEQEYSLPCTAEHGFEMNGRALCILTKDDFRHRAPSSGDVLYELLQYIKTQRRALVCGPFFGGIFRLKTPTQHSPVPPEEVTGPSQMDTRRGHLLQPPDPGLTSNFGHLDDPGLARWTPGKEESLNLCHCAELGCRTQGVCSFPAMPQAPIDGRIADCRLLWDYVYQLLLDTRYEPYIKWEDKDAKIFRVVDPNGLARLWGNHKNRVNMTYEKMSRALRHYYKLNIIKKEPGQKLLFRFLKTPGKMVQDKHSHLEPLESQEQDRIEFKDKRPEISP
# Summary of the method: as §1
# [16] = target: T11, ELF5 (Homo sapiens, UniProt Q9UKW6-2 1-255); conditions: protein: recombinant; tags: N-terminal GST; dsDNA, one strand shown
# T11 sequence: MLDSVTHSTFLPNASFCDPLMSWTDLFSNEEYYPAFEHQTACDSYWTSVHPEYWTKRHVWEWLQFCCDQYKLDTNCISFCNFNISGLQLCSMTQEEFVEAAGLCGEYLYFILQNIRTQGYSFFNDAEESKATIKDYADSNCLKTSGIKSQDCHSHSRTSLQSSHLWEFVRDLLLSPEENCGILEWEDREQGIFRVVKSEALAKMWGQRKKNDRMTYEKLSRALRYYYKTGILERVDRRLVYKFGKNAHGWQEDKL
# Summary of the method: as §1
# [17] = target: T12, ETV3 (Homo sapiens, UniProt P41162-2 1-143); conditions: protein: recombinant; tags: N-terminal GST; dsDNA, one strand shown
# T12 sequence: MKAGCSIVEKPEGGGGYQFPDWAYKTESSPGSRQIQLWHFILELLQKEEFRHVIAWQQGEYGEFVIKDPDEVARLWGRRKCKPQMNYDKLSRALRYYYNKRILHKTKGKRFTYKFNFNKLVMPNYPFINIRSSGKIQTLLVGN
# Summary of the method: as §1
# [18] = target: ETV6 (Homo sapiens, UniProt P41212 1-452); conditions: protein: recombinant; tags: N-terminal GST; dsDNA, one strand shown
# Summary of the method: as §1
# ETV1, sequence (P50549 whole entry): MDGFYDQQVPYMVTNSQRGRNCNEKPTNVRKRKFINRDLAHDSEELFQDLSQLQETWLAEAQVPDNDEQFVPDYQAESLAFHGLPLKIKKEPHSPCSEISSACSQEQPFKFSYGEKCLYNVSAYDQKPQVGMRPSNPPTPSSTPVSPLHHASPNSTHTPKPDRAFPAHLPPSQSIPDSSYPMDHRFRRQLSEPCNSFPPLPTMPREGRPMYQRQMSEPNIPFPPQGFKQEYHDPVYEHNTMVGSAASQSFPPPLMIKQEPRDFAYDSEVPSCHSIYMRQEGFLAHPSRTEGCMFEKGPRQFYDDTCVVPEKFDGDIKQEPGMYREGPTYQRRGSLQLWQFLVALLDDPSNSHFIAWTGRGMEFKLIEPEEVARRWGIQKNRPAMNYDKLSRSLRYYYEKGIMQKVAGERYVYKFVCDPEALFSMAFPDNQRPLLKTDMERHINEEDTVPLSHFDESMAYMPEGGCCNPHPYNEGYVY
# CRX, sequence (O43186 whole entry): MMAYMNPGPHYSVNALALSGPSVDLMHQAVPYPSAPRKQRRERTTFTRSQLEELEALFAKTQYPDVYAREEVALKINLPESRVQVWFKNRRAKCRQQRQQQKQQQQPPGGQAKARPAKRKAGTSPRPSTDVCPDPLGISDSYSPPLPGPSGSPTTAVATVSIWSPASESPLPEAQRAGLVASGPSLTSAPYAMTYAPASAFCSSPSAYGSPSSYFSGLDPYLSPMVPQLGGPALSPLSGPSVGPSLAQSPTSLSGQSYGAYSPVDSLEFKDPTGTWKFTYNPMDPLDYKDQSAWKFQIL
# ELF4, sequence (Q99607 whole entry): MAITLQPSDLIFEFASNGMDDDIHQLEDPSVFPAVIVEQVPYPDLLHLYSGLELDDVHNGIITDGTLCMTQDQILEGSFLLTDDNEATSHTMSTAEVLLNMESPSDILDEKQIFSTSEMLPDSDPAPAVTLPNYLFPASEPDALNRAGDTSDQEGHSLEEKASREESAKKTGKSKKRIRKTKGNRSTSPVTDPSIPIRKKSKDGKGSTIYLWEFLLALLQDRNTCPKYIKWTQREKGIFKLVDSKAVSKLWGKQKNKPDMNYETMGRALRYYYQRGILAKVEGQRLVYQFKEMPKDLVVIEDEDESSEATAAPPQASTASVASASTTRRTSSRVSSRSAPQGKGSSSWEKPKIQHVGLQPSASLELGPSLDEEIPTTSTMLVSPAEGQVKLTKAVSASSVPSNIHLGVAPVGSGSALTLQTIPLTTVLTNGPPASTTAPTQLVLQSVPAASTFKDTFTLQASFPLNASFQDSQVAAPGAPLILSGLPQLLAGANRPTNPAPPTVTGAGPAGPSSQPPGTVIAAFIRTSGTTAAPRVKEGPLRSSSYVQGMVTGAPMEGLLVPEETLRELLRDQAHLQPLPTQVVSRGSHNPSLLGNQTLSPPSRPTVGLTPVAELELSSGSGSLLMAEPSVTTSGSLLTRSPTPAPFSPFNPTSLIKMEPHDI
# HSF1, sequence (Q00613 whole entry): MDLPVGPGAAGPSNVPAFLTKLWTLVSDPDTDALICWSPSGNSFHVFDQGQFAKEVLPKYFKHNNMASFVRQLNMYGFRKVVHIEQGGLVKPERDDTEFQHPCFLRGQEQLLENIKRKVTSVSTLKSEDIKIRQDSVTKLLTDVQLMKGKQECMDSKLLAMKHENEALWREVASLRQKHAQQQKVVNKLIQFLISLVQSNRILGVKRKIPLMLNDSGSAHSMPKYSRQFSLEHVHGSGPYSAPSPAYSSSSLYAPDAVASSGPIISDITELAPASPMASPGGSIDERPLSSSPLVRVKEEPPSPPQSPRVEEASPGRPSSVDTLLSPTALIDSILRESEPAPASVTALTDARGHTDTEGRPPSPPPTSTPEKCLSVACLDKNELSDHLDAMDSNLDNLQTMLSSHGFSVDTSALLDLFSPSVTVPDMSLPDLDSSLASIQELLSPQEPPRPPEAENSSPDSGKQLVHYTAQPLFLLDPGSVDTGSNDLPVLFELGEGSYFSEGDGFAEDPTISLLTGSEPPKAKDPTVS
# ETV6, sequence (P41212 whole entry): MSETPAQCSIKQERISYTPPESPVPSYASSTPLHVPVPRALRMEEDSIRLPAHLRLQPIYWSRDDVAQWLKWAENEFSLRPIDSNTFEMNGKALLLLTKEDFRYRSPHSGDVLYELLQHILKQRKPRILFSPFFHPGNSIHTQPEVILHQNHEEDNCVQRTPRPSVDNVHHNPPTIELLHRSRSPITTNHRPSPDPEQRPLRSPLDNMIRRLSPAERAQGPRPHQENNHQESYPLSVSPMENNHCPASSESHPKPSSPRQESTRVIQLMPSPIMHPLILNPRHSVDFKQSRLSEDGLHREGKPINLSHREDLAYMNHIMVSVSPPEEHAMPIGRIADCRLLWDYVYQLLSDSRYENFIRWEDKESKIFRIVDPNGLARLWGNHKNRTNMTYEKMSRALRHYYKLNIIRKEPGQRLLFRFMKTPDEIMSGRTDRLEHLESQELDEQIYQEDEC
# ETV5, sequence (P41161 whole entry): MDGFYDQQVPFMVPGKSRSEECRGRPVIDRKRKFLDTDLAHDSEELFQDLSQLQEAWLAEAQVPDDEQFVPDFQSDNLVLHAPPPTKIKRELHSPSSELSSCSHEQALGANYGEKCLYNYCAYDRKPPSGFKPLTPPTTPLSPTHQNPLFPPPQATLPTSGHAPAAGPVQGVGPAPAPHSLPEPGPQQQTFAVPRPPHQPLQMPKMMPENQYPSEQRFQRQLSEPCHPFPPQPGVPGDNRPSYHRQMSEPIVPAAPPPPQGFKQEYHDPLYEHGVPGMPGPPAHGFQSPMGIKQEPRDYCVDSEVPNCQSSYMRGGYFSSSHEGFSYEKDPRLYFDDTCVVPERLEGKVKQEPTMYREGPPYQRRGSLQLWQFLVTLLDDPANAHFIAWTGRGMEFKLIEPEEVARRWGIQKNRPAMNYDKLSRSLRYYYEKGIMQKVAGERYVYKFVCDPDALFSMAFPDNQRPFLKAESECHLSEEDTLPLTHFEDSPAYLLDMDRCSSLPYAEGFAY
sequence,measurement,setting,value
CACGTT,binding signal,[1],"1.26 fold enrichment (6-mer frequency, TF over GST control)"
same,binding signal,[2],"1.3 fold enrichment (6-mer frequency, TF over GST control)"
same,binding signal,[3],"1.11 fold enrichment (6-mer frequency, TF over GST control)"
same,binding signal,[4],"1.33 fold enrichment (6-mer frequency, TF over GST control)"
same,binding signal,[5],"1.31 fold enrichment (6-mer frequency, TF over GST control)"
same,binding signal,[6],"1.29 fold enrichment (6-mer frequency, TF over GST control)"
same,binding signal,[7],"1.36 fold enrichment (6-mer frequency, TF over GST control)"
same,binding signal,[8],"1 fold enrichment (6-mer frequency, TF over GST control)"
same,binding signal,[9],"1.08 fold enrichment (6-mer frequency, TF over GST control)"
same,binding signal,[10],"1.21 fold enrichment (6-mer frequency, TF over GST control)"
same,binding signal,[11],"1.36 fold enrichment (6-mer frequency, TF over GST control)"
same,binding signal,[12],"1.21 fold enrichment (6-mer frequency, TF over GST control)"
same,binding signal,[13],"1.3 fold enrichment (6-mer frequency, TF over GST control)"
same,binding signal,[14],"1.18 fold enrichment (6-mer frequency, TF over GST control)"
same,binding signal,[15],"1.35 fold enrichment (6-mer frequency, TF over GST control)"
same,binding signal,[16],"1.12 fold enrichment (6-mer frequency, TF over GST control)"
same,binding signal,[17],"1.19 fold enrichment (6-mer frequency, TF over GST control)"
same,binding signal,[18],"1.27 fold enrichment (6-mer frequency, TF over GST control)"
